Assay results as given in PMC12820563, “FoxP3 forms a head-to-head dimer in vivo and stabilizes its multimerization on adjacent microsatellites”.
Over roughly 16,000 sequences, “rpm ratio (pull-down/input)” has its median near 0.5; the highest 2% begin near 5.5. The sample as a whole holds a higher share of the highest values than the screen did.

Biological target: T1, MBP-FoxP3dN (Mus musculus, UniProt Q99JB6 188-423)
T1 sequence: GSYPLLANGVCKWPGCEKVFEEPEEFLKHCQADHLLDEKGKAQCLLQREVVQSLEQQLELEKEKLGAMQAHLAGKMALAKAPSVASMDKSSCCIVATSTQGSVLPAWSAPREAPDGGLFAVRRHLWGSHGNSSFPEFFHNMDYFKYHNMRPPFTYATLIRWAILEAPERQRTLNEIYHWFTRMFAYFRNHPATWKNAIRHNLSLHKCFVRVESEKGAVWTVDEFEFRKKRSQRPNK
Experiment: PD-seq (MBP pull-down with sequencing); 20 mM Tris-HCl pH 7.5, 100 mM NaCl, 1.5 mM MgCl2, 0.4 uM protein, 0.1 uM dsDNA library, 30 min, room temperature, amylose pull-down; high values mean tight binding
Details: protein: recombinant; tags: His6-MBP; chain copies: 2; dsDNA, one strand shown
Summary of the method: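 In Tris pH 7.5 buffer with NaCl and MgCl2, 0.4 µM His6-MBP-tagged mouse FoxP3 or FoxP1 fragment lacking the N-terminus, from E. coli, met 0.1 µM Klenow-filled double-stranded degenerate DNA library for 30 min at room temperature. Three washes on amylose resin followed capture of the complexes, then proteinase K release of DNA, PCR barcoding and Illumina sequencing. Binding is taken as pooled-replicate reads-per-million enrichment of pull-down relative to input.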

Sequence | binding signal
GATGATTGTTCTCCCAGCTGATGAATTGTCCTACTCGAGTAAACAAATTTTCCTAATCTTTCTGTTCAAGCGCCATCTAC | 0.368 RPM ratio (pull-down/input)
GATGATTGTTCTCCCAGCTGATGAATTAGTTTCTTCGAGTAAACAAATTTTCCTAATCTTTCTGTTCAAGCGCCATCTAC | 2.72 RPM ratio (pull-down/input)
GATGATTGTTCTCCCAGCTGATGAATTGTAATTGTCGAGTAAACAAATTTTCCTAATCTTTCTGTTCAAGCGCCATCTAC | 2.31 RPM ratio (pull-down/input)
GATGATTGTTCTCCCAGCTGATGAATTGCTTATTTCGAGTAAACAAATTTTCCTAATCTTTCTGTTCAAGCGCCATCTAC | 2.46 RPM ratio (pull-down/input)
GATGATTGTTCTCCCAGCTGATGAATTGAGTGCCTCGAGTAAACAAATTTTCCTAATCTTTCTGTTCAAGCGCCATCTAC | 0.963 RPM ratio (pull-down/input)
GATGATTGTTCTCCCAGCTGATGAATTGGGTGGTTCGAGTAAACAAATTTTCCTAATCTTTCTGTTCAAGCGCCATCTAC | 0.736 RPM ratio (pull-down/input)
GATGATTGTTCTCCCAGCTGATGAATTTGGCATCTCGAGTAAACAAATTTTCCTAATCTTTCTGTTCAAGCGCCATCTAC | 6.36 RPM ratio (pull-down/input)
GATGATTGTTCTCCCAGCTGATGAATTCTTCGCATCGAGTAAACAAATTTTCCTAATCTTTCTGTTCAAGCGCCATCTAC | 0.708 RPM ratio (pull-down/input)
GATGATTGTTCTCCCAGCTGATGAATTCTCATGTTCGAGTAAACAAATTTTCCTAATCTTTCTGTTCAAGCGCCATCTAC | 0.416 RPM ratio (pull-down/input)
GATGATTGTTCTCCCAGCTGATGAATTGACACATTCGAGTAAACAAATTTTCCTAATCTTTCTGTTCAAGCGCCATCTAC | 0.772 RPM ratio (pull-down/input)
GATGATTGTTCTCCCAGCTGATGAATTTGCTTTATCGAGTAAACAAATTTTCCTAATCTTTCTGTTCAAGCGCCATCTAC | 3.94 RPM ratio (pull-down/input)
GATGATTGTTCTCCCAGCTGATGAATTTGTAATGTCGAGTAAACAAATTTTCCTAATCTTTCTGTTCAAGCGCCATCTAC | 3.87 RPM ratio (pull-down/input)
GATGATTGTTCTCCCAGCTGATGAATTACCACTGTCGAGTAAACAAATTTTCCTAATCTTTCTGTTCAAGCGCCATCTAC | 0.41 RPM ratio (pull-down/input)
GATGATTGTTCTCCCAGCTGATGAATTAGGCAAATCGAGTAAACAAATTTTCCTAATCTTTCTGTTCAAGCGCCATCTAC | 0.601 RPM ratio (pull-down/input)
GATGATTGTTCTCCCAGCTGATGAATTGTTTACTTCGAGTAAACAAATTTTCCTAATCTTTCTGTTCAAGCGCCATCTAC | 7.35 RPM ratio (pull-down/input)
GATGATTGTTCTCCCAGCTGATGAATTTGACGTATCGAGTAAACAAATTTTCCTAATCTTTCTGTTCAAGCGCCATCTAC | 1.27 RPM ratio (pull-down/input)
GATGATTGTTCTCCCAGCTGATGAATTGATCGACTCGAGTAAACAAATTTTCCTAATCTTTCTGTTCAAGCGCCATCTAC | 0.33 RPM ratio (pull-down/input)
GATGATTGTTCTCCCAGCTGATGAATTCCGCCACTCGAGTAAACAAATTTTCCTAATCTTTCTGTTCAAGCGCCATCTAC | 6.15 RPM ratio (pull-down/input)
GATGATTGTTCTCCCAGCTGATGAATTTATTTACTCGAGTAAACAAATTTTCCTAATCTTTCTGTTCAAGCGCCATCTAC | 6.74 RPM ratio (pull-down/input)
GATGATTGTTCTCCCAGCTGATGAATTCGCATTTTCGAGTAAACAAATTTTCCTAATCTTTCTGTTCAAGCGCCATCTAC | 4.25 RPM ratio (pull-down/input)
GATGATTGTTCTCCCAGCTGATGAATTGGTGCTTTCGAGTAAACAAATTTTCCTAATCTTTCTGTTCAAGCGCCATCTAC | 1.06 RPM ratio (pull-down/input)

Sequence | binding signal
GATGATTGTTCTCCCAGCTGATGAATTTCAACGCTCGAGTAAACAAATTTTCCTAATCTTTCTGTTCAAGCGCCATCTAC | 0.363 RPM ratio (pull-down/input)
GATGATTGTTCTCCCAGCTGATGAATTTTGCGTGTCGAGTAAACAAATTTTCCTAATCTTTCTGTTCAAGCGCCATCTAC | 5.56 RPM ratio (pull-down/input)
GATGATTGTTCTCCCAGCTGATGAATTGAATCCTTCGAGTAAACAAATTTTCCTAATCTTTCTGTTCAAGCGCCATCTAC | 0.33 RPM ratio (pull-down/input)
GATGATTGTTCTCCCAGCTGATGAATTATGTGTATCGAGTAAACAAATTTTCCTAATCTTTCTGTTCAAGCGCCATCTAC | 5.73 RPM ratio (pull-down/input)
GATGATTGTTCTCCCAGCTGATGAATTGTGTATTTCGAGTAAACAAATTTTCCTAATCTTTCTGTTCAAGCGCCATCTAC | 5.82 RPM ratio (pull-down/input)
GATGATTGTTCTCCCAGCTGATGAATTACGCCACTCGAGTAAACAAATTTTCCTAATCTTTCTGTTCAAGCGCCATCTAC | 6.17 RPM ratio (pull-down/input)
GATGATTGTTCTCCCAGCTGATGAATTAGAGAGTTCGAGTAAACAAATTTTCCTAATCTTTCTGTTCAAGCGCCATCTAC | 0.399 RPM ratio (pull-down/input)
GATGATTGTTCTCCCAGCTGATGAATTGTTATTTTCGAGTAAACAAATTTTCCTAATCTTTCTGTTCAAGCGCCATCTAC | 4.89 RPM ratio (pull-down/input)
GATGATTGTTCTCCCAGCTGATGAATTGTGCCTGTCGAGTAAACAAATTTTCCTAATCTTTCTGTTCAAGCGCCATCTAC | 6.42 RPM ratio (pull-down/input)
GATGATTGTTCTCCCAGCTGATGAATTGGTACGCTCGAGTAAACAAATTTTCCTAATCTTTCTGTTCAAGCGCCATCTAC | 0.466 RPM ratio (pull-down/input)
GATGATTGTTCTCCCAGCTGATGAATTCGAGCATTCGAGTAAACAAATTTTCCTAATCTTTCTGTTCAAGCGCCATCTAC | 4.97 RPM ratio (pull-down/input)
GATGATTGTTCTCCCAGCTGATGAATTATGCTTGTCGAGTAAACAAATTTTCCTAATCTTTCTGTTCAAGCGCCATCTAC | 4.71 RPM ratio (pull-down/input)
GATGATTGTTCTCCCAGCTGATGAATTCGTTTTGTCGAGTAAACAAATTTTCCTAATCTTTCTGTTCAAGCGCCATCTAC | 3.54 RPM ratio (pull-down/input)
GATGATTGTTCTCCCAGCTGATGAATTTTTTTAGTCGAGTAAACAAATTTTCCTAATCTTTCTGTTCAAGCGCCATCTAC | 0.273 RPM ratio (pull-down/input)
GATGATTGTTCTCCCAGCTGATGAATTTTTGTAGTCGAGTAAACAAATTTTCCTAATCTTTCTGTTCAAGCGCCATCTAC | 0.53 RPM ratio (pull-down/input)
GATGATTGTTCTCCCAGCTGATGAATTTTTTACTTCGAGTAAACAAATTTTCCTAATCTTTCTGTTCAAGCGCCATCTAC | 0.261 RPM ratio (pull-down/input)
GATGATTGTTCTCCCAGCTGATGAATTATTTTACTCGAGTAAACAAATTTTCCTAATCTTTCTGTTCAAGCGCCATCTAC | 0.529 RPM ratio (pull-down/input)
GATGATTGTTCTCCCAGCTGATGAATTGGATGGCTCGAGTAAACAAATTTTCCTAATCTTTCTGTTCAAGCGCCATCTAC | 0.46 RPM ratio (pull-down/input)
GATGATTGTTCTCCCAGCTGATGAATTTGCCCTCTCGAGTAAACAAATTTTCCTAATCTTTCTGTTCAAGCGCCATCTAC | 0.526 RPM ratio (pull-down/input)
GATGATTGTTCTCCCAGCTGATGAATTTGATTTATCGAGTAAACAAATTTTCCTAATCTTTCTGTTCAAGCGCCATCTAC | 2.99 RPM ratio (pull-down/input)
GATGATTGTTCTCCCAGCTGATGAATTGTCCGAATCGAGTAAACAAATTTTCCTAATCTTTCTGTTCAAGCGCCATCTAC | 0.272 RPM ratio (pull-down/input)

Sequence | binding signal
GATGATTGTTCTCCCAGCTGATGAATTCCACCCGTCGAGTAAACAAATTTTCCTAATCTTTCTGTTCAAGCGCCATCTAC | 0.242 RPM ratio (pull-down/input)
GATGATTGTTCTCCCAGCTGATGAATTATTCAGATCGAGTAAACAAATTTTCCTAATCTTTCTGTTCAAGCGCCATCTAC | 0.24 RPM ratio (pull-down/input)
GATGATTGTTCTCCCAGCTGATGAATTTGGTCCGTCGAGTAAACAAATTTTCCTAATCTTTCTGTTCAAGCGCCATCTAC | 0.363 RPM ratio (pull-down/input)
GATGATTGTTCTCCCAGCTGATGAATTTTTTGGCTCGAGTAAACAAATTTTCCTAATCTTTCTGTTCAAGCGCCATCTAC | 0.204 RPM ratio (pull-down/input)
GATGATTGTTCTCCCAGCTGATGAATTTTTTTGATCGAGTAAACAAATTTTCCTAATCTTTCTGTTCAAGCGCCATCTAC | 0.23 RPM ratio (pull-down/input)
GATGATTGTTCTCCCAGCTGATGAATTTCGTGCATCGAGTAAACAAATTTTCCTAATCTTTCTGTTCAAGCGCCATCTAC | 1.22 RPM ratio (pull-down/input)
GATGATTGTTCTCCCAGCTGATGAATTGATCATTTCGAGTAAACAAATTTTCCTAATCTTTCTGTTCAAGCGCCATCTAC | 0.757 RPM ratio (pull-down/input)
GATGATTGTTCTCCCAGCTGATGAATTTCATAACTCGAGTAAACAAATTTTCCTAATCTTTCTGTTCAAGCGCCATCTAC | 0.332 RPM ratio (pull-down/input)
GATGATTGTTCTCCCAGCTGATGAATTGCTTTGCTCGAGTAAACAAATTTTCCTAATCTTTCTGTTCAAGCGCCATCTAC | 1.22 RPM ratio (pull-down/input)
GATGATTGTTCTCCCAGCTGATGAATTGTCTGTATCGAGTAAACAAATTTTCCTAATCTTTCTGTTCAAGCGCCATCTAC | 0.624 RPM ratio (pull-down/input)
GATGATTGTTCTCCCAGCTGATGAATTGCTTGTGTCGAGTAAACAAATTTTCCTAATCTTTCTGTTCAAGCGCCATCTAC | 2.01 RPM ratio (pull-down/input)
GATGATTGTTCTCCCAGCTGATGAATTTGTTCTTTCGAGTAAACAAATTTTCCTAATCTTTCTGTTCAAGCGCCATCTAC | 2.28 RPM ratio (pull-down/input)
GATGATTGTTCTCCCAGCTGATGAATTTTTGTTCTCGAGTAAACAAATTTTCCTAATCTTTCTGTTCAAGCGCCATCTAC | 0.494 RPM ratio (pull-down/input)
GATGATTGTTCTCCCAGCTGATGAATTTGCATATTCGAGTAAACAAATTTTCCTAATCTTTCTGTTCAAGCGCCATCTAC | 2.72 RPM ratio (pull-down/input)
GATGATTGTTCTCCCAGCTGATGAATTACGCATTTCGAGTAAACAAATTTTCCTAATCTTTCTGTTCAAGCGCCATCTAC | 6.65 RPM ratio (pull-down/input)
GATGATTGTTCTCCCAGCTGATGAATTGACTCCCTCGAGTAAACAAATTTTCCTAATCTTTCTGTTCAAGCGCCATCTAC | 0.386 RPM ratio (pull-down/input)
GATGATTGTTCTCCCAGCTGATGAATTATGCCATTCGAGTAAACAAATTTTCCTAATCTTTCTGTTCAAGCGCCATCTAC | 5.9 RPM ratio (pull-down/input)
GATGATTGTTCTCCCAGCTGATGAATTTGTTGTTTCGAGTAAACAAATTTTCCTAATCTTTCTGTTCAAGCGCCATCTAC | 7.66 RPM ratio (pull-down/input)
GATGATTGTTCTCCCAGCTGATGAATTGTTTGGGTCGAGTAAACAAATTTTCCTAATCTTTCTGTTCAAGCGCCATCTAC | 4.43 RPM ratio (pull-down/input)
GATGATTGTTCTCCCAGCTGATGAATTTACCGCATCGAGTAAACAAATTTTCCTAATCTTTCTGTTCAAGCGCCATCTAC | 1.17 RPM ratio (pull-down/input)
GATGATTGTTCTCCCAGCTGATGAATTCGTGCAATCGAGTAAACAAATTTTCCTAATCTTTCTGTTCAAGCGCCATCTAC | 3.15 RPM ratio (pull-down/input)
